Data taken from PubChem BioAssay AID1159580 (chemical genetic matrix, 2015).
“And” between values parts separate entries of the source, which are not always exact repeats. Equal entries are not always repeated. Hit rate of the full screen: of about 5,500 compounds, about 2,000 (36%) were called active. Not shown: some 18% with an inconclusive outcome. Rule as the data show it: active = normalized growth mostly below about 0.91 (no sharp cut-off); inconclusive = no clear call, values can overlap the other calls; inactive = mostly above about 0.92. The list shows a part of the results.

Assay: chemical genetic growth profiling, strain panel (AID 1159580);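 also: tested at 20 µM; growth read once vehicle control cultures reached saturation at 30 °C; 1 = growth at the plate median or of vehicle wells; lower values mean less growth of the strain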
Settings: growth OD

Measured: normalized growth

O=C1OC(=O)C2C3CCC(O3)C12 (stereo not given)
inactive: S. cerevisiae deletion strains, locus YKL009W, strain mrt4, stronger effect = lower value 0.895 | S. cerevisiae deletion strains, locus YKL068W, stronger effect = lower value 1 | S. cerevisiae deletion strains, locus YKL085W, strain MDH1 (second series), stronger effect = lower value 1.01 | S. cerevisiae deletion strains, locus YKL085W, strain MDH1, stronger effect = lower value 1.01 | S. cerevisiae deletion strains, locus YKL160W, strain elf1, stronger effect = lower value 1.04 | S. cerevisiae deletion strains, locus YKL190W, strain CNB1, stronger effect = lower value 0.991 | S. cerevisiae deletion strains, locus YKR001C, strain vps1, stronger effect = lower value 0.95 | S. cerevisiae deletion strains, locus YKR026C, strain gcn3, stronger effect = lower value 1 | S. cerevisiae deletion strains, locus YKR091W, strain srl3, stronger effect = lower value 1.01 | S. cerevisiae deletion strains, locus YLL001W, strain dnm1, stronger effect = lower value 0.995 | S. cerevisiae deletion strains, locus YLL026W, stronger effect = lower value 1 | S. cerevisiae deletion strains, locus YLL041C, strain sdh2, stronger effect = lower value 1.02 | S. cerevisiae deletion strains, locus YLR027C, strain aat2, stronger effect = lower value 0.994 | S. cerevisiae deletion strains, locus YLR039C, strain RIC1, stronger effect = lower value 1.06 | S. cerevisiae deletion strains, locus YLR058C, strain SHM2, stronger effect = lower value 1.01 | S. cerevisiae deletion strains, locus YLR102C, strain apc9, stronger effect = lower value 0.972 | S. cerevisiae deletion strains, locus YLR221C, strain rsa3, stronger effect = lower value 0.983 | S. cerevisiae deletion strains, locus YLR258W, strain gsy2, stronger effect = lower value 1.02 | S. cerevisiae deletion strains, locus YLR262C, strain YPT6 (second series), stronger effect = lower value 1.06 | S. cerevisiae deletion strains, locus YLR262C, strain YPT6, stronger effect = lower value 1.06 | S. cerevisiae deletion strains, locus YLR268W, strain sec22, stronger effect = lower value 0.979 | S. cerevisiae deletion strains, locus YLR320W, strain mms22, stronger effect = lower value 1 | S. cerevisiae deletion strains, locus YLR330W, strain CHS5, stronger effect = lower value 1 | S. cerevisiae deletion strains, locus YLR342W, strain FKS1 (second series), stronger effect = lower value 1.02 | S. cerevisiae deletion strains, locus YLR342W, strain FKS1, stronger effect = lower value 1.03 | S. cerevisiae deletion strains, locus YLR357W, strain rsc2, stronger effect = lower value 1.01 | S. cerevisiae deletion strains, locus YLR370C, strain arc18, stronger effect = lower value 0.999 | S. cerevisiae deletion strains, locus YLR371W, strain rom2, stronger effect = lower value 0.959 | S. cerevisiae deletion strains, locus YLR384C, strain iki3, stronger effect = lower value 1.01 | S. cerevisiae deletion strains, locus YLR418C, strain cdc73, stronger effect = lower value 0.928 | S. cerevisiae deletion strains, locus YML016C, strain PPZ1, stronger effect = lower value 1.01 | S. cerevisiae deletion strains, locus YML032C, strain rad52, stronger effect = lower value 0.968 | S. cerevisiae deletion strains, locus YML120C, strain ndi1, stronger effect = lower value 0.998 | S. cerevisiae deletion strains, locus YML124C, strain tub3, stronger effect = lower value 0.986 | S. cerevisiae deletion strains, locus YMR058W, strain fet3, stronger effect = lower value 1 | S. cerevisiae deletion strains, locus YMR078C, strain ctf18, stronger effect = lower value 0.963 | S. cerevisiae deletion strains, locus YMR125W, strain sto1, stronger effect = lower value 1.01 | S. cerevisiae deletion strains, locus YMR129W, stronger effect = lower value 1 | S. cerevisiae deletion strains, locus YMR205C, strain PFK2, stronger effect = lower value 1.03 | S. cerevisiae deletion strains, locus YMR223W, strain ubp8, stronger effect = lower value 0.989 | S. cerevisiae deletion strains, locus YMR231W, strain pep5, stronger effect = lower value 0.988 | S. cerevisiae deletion strains, locus YMR263W, strain SAP30, stronger effect = lower value 1.03 | S. cerevisiae deletion strains, locus YMR307W, strain GAS1, stronger effect = lower value 1.02 | S. cerevisiae deletion strains, locus YNL067W, strain RPL9B, stronger effect = lower value 1.01 | S. cerevisiae deletion strains, locus YNL071W, strain lat1, stronger effect = lower value 1 | S. cerevisiae deletion strains, locus YNL128W, strain TEP1, stronger effect = lower value 1.01 | S. cerevisiae deletion strains, locus YNL153C, strain GIM3, stronger effect = lower value 1.01 | S. cerevisiae deletion strains, locus YNL175C, strain NOP13, stronger effect = lower value 1.02 | S. cerevisiae deletion strains, locus YNL183C, strain NPR1, stronger effect = lower value 0.887 | S. cerevisiae deletion strains, locus YNL197C, strain WHI3, stronger effect = lower value 1.01 | S. cerevisiae deletion strains, locus YNL209W, strain ssb2, stronger effect = lower value 0.994 | S. cerevisiae deletion strains, locus YNL224C, strain SQS1, stronger effect = lower value 1.01 | S. cerevisiae deletion strains, locus YNL233W, strain BNI4, stronger effect = lower value 1.02 | S. cerevisiae deletion strains, locus YNL248C, strain rpa49, stronger effect = lower value 1.05 | S. cerevisiae deletion strains, locus YNL250W, strain rad50, stronger effect = lower value 0.93 | S. cerevisiae deletion strains, locus YNL271C, strain bni1, stronger effect = lower value 0.967 | S. cerevisiae deletion strains, locus YNL307C, strain MCK1, stronger effect = lower value 0.977 | S. cerevisiae deletion strains, locus YNL322C, strain KRE1 (second series), stronger effect = lower value 1.01 | S. cerevisiae deletion strains, locus YNL322C, strain KRE1, stronger effect = lower value 1.02 | S. cerevisiae deletion strains, locus YNR049C, strain mso1, stronger effect = lower value 1.01 | S. cerevisiae deletion strains, locus YNR052C, strain pop2, stronger effect = lower value 0.983 | S. cerevisiae deletion strains, locus YOL006C, strain TOP1, stronger effect = lower value 1.03 | S. cerevisiae deletion strains, locus YOL012C, strain htz1 0.735 | S. cerevisiae deletion strains, locus YOL147C, strain pex11, stronger effect = lower value 0.973 | S. cerevisiae deletion strains, locus YOR001W, strain rrp6, stronger effect = lower value 0.964 | S. cerevisiae deletion strains, locus YOR061W, strain CKA2, stronger effect = lower value 1.01 | S. cerevisiae deletion strains, locus YOR069W, strain VPS5, stronger effect = lower value 1.02 | S. cerevisiae deletion strains, locus YOR070C, strain gyp1, stronger effect = lower value 1.02 | S. cerevisiae deletion strains, locus YOR080W, strain dia2, stronger effect = lower value 1.01 | S. cerevisiae deletion strains, locus YOR083W, strain WHI5 (second series), stronger effect = lower value 1.01 | S. cerevisiae deletion strains, locus YOR083W, strain WHI5, stronger effect = lower value 1.04 | S. cerevisiae deletion strains, locus YOR106W, strain vam3, stronger effect = lower value 1.05 | S. cerevisiae deletion strains, locus YOR136W, strain idh2, stronger effect = lower value 0.964 | S. cerevisiae deletion strains, locus YOR144C, strain elg1, stronger effect = lower value 0.982 | S. cerevisiae deletion strains, locus YOR184W, strain ser1, stronger effect = lower value 0.979 | S. cerevisiae deletion strains, locus YOR231W, strain MKK1, stronger effect = lower value 0.89 | S. cerevisiae deletion strains, locus YOR265W, strain rbl2, stronger effect = lower value 1.01 | S. cerevisiae deletion strains, locus YOR270C, strain vph1, stronger effect = lower value 1.03 | S. cerevisiae deletion strains, locus YOR290C, strain snf2, stronger effect = lower value 1.05 | S. cerevisiae deletion strains, locus YOR316C, strain cot1, stronger effect = lower value 0.979 | S. cerevisiae deletion strains, locus YPL051W, strain arl3, stronger effect = lower value 1.03 | S. cerevisiae deletion strains, locus YPL055C, strain LGE1, stronger effect = lower value 0.959 and 1.03 | S. cerevisiae deletion strains, locus YPL078C, strain atp4, stronger effect = lower value 1.06 | S. cerevisiae deletion strains, locus YPL106C, strain sse1, stronger effect = lower value 1.04 | S. cerevisiae deletion strains, locus YPL240C, strain hsp82, stronger effect = lower value 1 | S. cerevisiae deletion strains, locus YPL241C, strain CIN2, stronger effect = lower value 1.01 | S. cerevisiae deletion strains, locus YPL256C, strain CLN2, stronger effect = lower value 0.926 | S. cerevisiae deletion strains, locus YPR119W, strain clb2, stronger effect = lower value 0.968 | S. cerevisiae deletion strains, locus YPR141C, strain kar3, stronger effect = lower value 0.957 | S. cerevisiae deletion strains, locus YPR163C, strain tif3, stronger effect = lower value 0.96 | S. cerevisiae deletion strains, locus YPR167C, strain met16, stronger effect = lower value 0.977 | S. cerevisiae deletion strains, strain wtn01, stronger effect = lower value 0.983 | S. cerevisiae strains, strain wild type, stronger effect = lower value 1.01
active: S. cerevisiae deletion strains, locus YLR113W, strain HOG1, stronger effect = lower value 0.843 | S. cerevisiae deletion strains, locus YNL298W, strain CLA4, stronger effect = lower value 0.901
